IL2 activator: qHTS of IL-2 Activators. IL-2 activation reporter assay, cell-based qHTS; stimulated with anti-CD3/CD4/CD28 beads; in transgenic mouse T cells. activation, % (series mostly up to about 46 µM). 0.065% of 360,000 active; in the data active = activation above about 50%; inconclusive = mostly about 30% to 49%; note: 0% is about no effect
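Unstimulated transgenic mouse T cells, 750 per well, received compound and, after 60 minutes, anti-CD3/anti-CD4 bead plus anti-CD28 stimulation. EGFP and DsRed were quantified after 18 hours.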
ClpP mod: qHTS Assay for Activators of ClpP. Potency, µM (titrated, usually from 57.5 µM), inactives show top-dose activity change, negative = active. ATP-dependent Clp protease proteolytic subunit (Bacillus subtilis (strain 168)), P80244. purified B. subtilis ClpP, FRET peptide cleavage, 20 min. 1.9% of 340,000 active; active = well fitted falling curve with a large enough effect; inconclusive = small, poorly fitted or top-dose-only effect; inactive = no such curve, though single readings can be large or run the other way; note: potency is the fitted concentration of half-maximal effect; the source files actives as falling curves though it sought activators and does not explain the sign; nearly all actives have a fitted effect of over 65% in size
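FRET quenching reversal measured ClpP activation: 10 microg/mL B. subtilis ClpP at pH 8 with the FRET-FV decapeptide, read at 430 nm after 320 nm excitation. The 20-min minus 0-min signal was scaled between DMSO/no-enzyme wells and ADEP (5.8 microM final).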
PKM2 activator: qHTS Assay for Activators of Human Muscle isoform 2 Pyruvate Kinase. purified PKM2, Kinase-Glo ATP luminescence, activation; response scale: 0% is enzyme alone, no compound. Potency, µM (doses to about 57.5 µM), inactives show at the highest dose activation, hits mostly activators. 0.34% of 260,000 active; note: potency is the fitted concentration of half-maximal effect; % is set by controls: 0 for no effect and ±100 for the full control effect; nearly all actives have a fitted effect of over 55% in size
Target sequence (P14618 whole entry, looked up, canonical isoform): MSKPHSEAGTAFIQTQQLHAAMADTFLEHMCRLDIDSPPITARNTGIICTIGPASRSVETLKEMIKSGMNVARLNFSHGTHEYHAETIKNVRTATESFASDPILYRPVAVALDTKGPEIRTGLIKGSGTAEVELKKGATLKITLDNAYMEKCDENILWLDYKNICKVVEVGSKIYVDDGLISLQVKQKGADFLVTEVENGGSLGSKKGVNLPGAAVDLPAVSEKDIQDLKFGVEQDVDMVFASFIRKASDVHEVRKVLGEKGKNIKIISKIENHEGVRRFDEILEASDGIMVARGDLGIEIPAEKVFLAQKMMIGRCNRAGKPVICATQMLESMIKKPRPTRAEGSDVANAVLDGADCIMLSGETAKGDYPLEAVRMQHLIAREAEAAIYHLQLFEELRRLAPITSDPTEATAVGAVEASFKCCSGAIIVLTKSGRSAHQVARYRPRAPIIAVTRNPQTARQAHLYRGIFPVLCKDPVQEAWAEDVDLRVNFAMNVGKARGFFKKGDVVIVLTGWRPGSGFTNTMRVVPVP
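Purified hPK-M2 (>95%) run at intermediate activity with 0.1 mM ADP and 0.5 mM PEP in 50 mM imidazole pH 7.2, KCl, MgCl2; 1 h room temperature. ATP formed read by Kinase-Glo luminescence; normalized to uninhibited and no-enzyme controls.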
Integrin act MD: qHTS for Activators of Integrin-Mediated Alleviation for Muscular Dystrophy. alpha7betagal myoblasts, beta-gal FDG fluorescence, 48 h. Potency, µM (highest dose often 38.3 µM), without a hit: top-dose activation, actives largely listed as activators. 0.064% of 350,000 active;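 note: potency is the fitted concentration of half-maximal effect; 100% = response of the positive control SU9516; nearly all actives have a fitted effect of over 60% in size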
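Alpha7betagal+/- myoblasts (passage 13) were plated 16-24 hr, then exposed to compounds (1:260 dilution of DMSO stock) for 48 hours at 37C. After MPER lysis, β-galactosidase reporter activity was read as FDG fluorescence (ex 480/em 540) after 30 minutes.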
USP2a inh: qHTS Assay for Inhibitors of Ubiquitin-specific Protease USP2a Using CHOP2 as the Reporter | USP2 core, Ub-CHOP2 coupled fluorogenic reporter, 485/531 | Potency, µM (highest dose often 38.3 µM), for the others: at the top dose activity change, negative = inhibition, hits mostly inhibitors | AID 463254, 2010 | 0.01% of 330,000 active | Ubiquitin carboxyl-terminal hydrolase 2 (Homo sapiens), O75604;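 note: potency is the fitted concentration of half-maximal effect; plate controls were DMSO wells for no effect and full inhibition by NEM control for full effect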
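USP2 core (10nM final) preincubated 30min RT with compound in 20mM Tris-HCl pH 8.0, 2mM CaCl2, 2mM beta-mercaptoethanol, 0.05% CHAPS; 25nM Ub-CHOP2 plus 25nM reporter substrate added, fluorescence (Ex485/Em531) read after 60min.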
Pin1 inhibitor: qHTS Assay to Find Inhibitors of Pin1 | Peptidyl-prolyl cis-trans isomerase NIMA-interacting 1 (Homo sapiens), Q13526 | Pin1 FP peptide displacement, HiFluor488, 10 min | Potency, µM (titrated, usually from 115 µM), for inactives: at the top dose activity, negative = inhibition, usual class: inhibitors | 0.009% of 390,000 active | AID 504891, 2011; active = well fitted inhibition curve with a large enough effect in the polarisation, with a control signal flat, not every such curve was filed as active; inconclusive = small, poorly fitted or top-dose-only effect, or effect the other way, or a change in a side signal; inactive = no such curve, though single readings can be large or run the other way; the % refers to the polarisation; note: potency is the fitted concentration of half-maximal effect; % is set by controls: 0 for no effect and ±100 for the full control effect
Target sequence (Q13526 whole entry, looked up): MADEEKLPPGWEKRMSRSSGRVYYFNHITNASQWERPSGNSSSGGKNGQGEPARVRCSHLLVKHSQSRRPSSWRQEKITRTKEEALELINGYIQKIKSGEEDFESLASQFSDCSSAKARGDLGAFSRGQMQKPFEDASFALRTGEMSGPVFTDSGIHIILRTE
Active calls of the source: *; ? = inconclusive; · = not tested or not shown; ! = not active in a repeat; [ ] = dose if it differs, or a comment. A selection: hits, their analogues and other compounds. The true share with any hit is near 1.9%. Unless noted, calls come from the whole dose curve; as a rule, active = well fitted curve in the direction sought with a large enough effect; inconclusive = small, poorly fitted or top-dose-only effect, or another doubt; inactive = no such curve, though single readings can be large; an effect the other way counts as inactive or inconclusive.

SMILES	IL2 activator	ClpP mod	PKM2 activator	Integrin act MD	USP2a inh	Pin1 inhibitor
COC(=O)c1c(-c2cccs2)csc1NC(=O)c1ccc(Cl)cc1	·	-10%	·	·	·	-1%
COc1ccc(NC(=O)C(OC(=O)CNC(=O)c2ccccc2)c2ccccc2)c(C)c1 (stereo not given)	·	·	·	·	·	-2%
CC(C)n1c(O)c(N=NC(=O)CNC(=O)Cc2ccc(Cl)cc2)c2ccccc21	-3	1%	21%	-9%	2%	-6%
O=C1C2CCCCC2C(=O)N1c1ccc(S(=O)(=O)Nc2ncccn2)cc1 (stereo not given)	2	16µM*	2%	24%	2%	6%
OCCCN=c1cc(-c2ccccc2)oc2ccc(Cl)cc12	0	32µM*	3%	-64%	1%	7%
CC(C)(C)c1cc(C(=O)NNc2cc(C(F)(F)F)ccc2Cl)n(Cc2ccccc2)n1	-5	3.2µM*	4%	-53%	0%	15%
CCC(=O)NC(c1ccc(C)s1)c1cc(Cl)c2cccnc2c1O (stereo not given)	·	·	·	·	·	4%
CCOc1ccccc1Nc1cc(C)c2cccc(C)c2n1	-2	·	2%	-15%	-1%	-6%
Cc1ccc(Nc2nc(NCc3ccco3)nc3nccnc23)cc1C	·	-1%	·	·	·	?
O=Cc1ccc(I)cc1	·	0%	·	·	·	·
O=C(NCc1ccc2c(c1)OCO2)C1CCN(S(=O)(=O)c2cccs2)CC1	0	0%	8.9µM*	-5%	-3%	0%
CCc1ccc(-c2cc(C)no2)cc1S(=O)(=O)Nc1ccc(C)cn1	-3	32µM*!	·	-3%	-1%	-9%
CC1CCN(C(=O)COC(=O)c2cc(Cl)cc(Cl)c2N)CC1	2	28µM*	2%	13%	3%	-9%
C=CCNC(=O)N1CCc2nc(-c3ccccc3)c3c(c2C1)CO[C@@H](C)C3	·	·	-2%[11.5 µM]	·	·	·
CCOC(=O)c1ccc(NC(=O)C(=O)NCC2CCCO2)cc1 (stereo not given)	-1	32µM*	6%	-13%	4%	2%
COc1ccc(-c2nc3ccc(NC(=O)COC(C)=O)cc3c(=O)n2Cc2ccccc2)cc1COc1ccc(NC(C)=O)cc1	·	107%	·	·	·	1%
CCCCC(=O)NCCc1cc2ccc(OC)cc2[nH]c1=O	-2	25µM*	-2%	-4%	-1%	3%
O=C(COc1ccc2oc(-c3ccccc3)cc(=O)c2c1)NCc1ccco1	4	35µM*	3%	-3%	1%	63%
CCNc1nc(C#N)nc2c1ncn2-c1cccc(Cl)c1	·	·	·	·	·	14%
CC(Cl)OC(=O)Nc1cccc2cccnc12 (stereo not given)	·	·	·	·	·	1%
O=c1c2[nH]c3ccccc3c2ncn1Cc1ccccn1	0	28µM*	5%	20%	1%	-1%
COc1ccc(CNC(=O)c2c(O)c3cc(OC)c(OC)cc3[nH]c2=O)cc1OC	-1	7.9µM*	-3%	0%	0%	0%
CCOC(=O)c1c(NC(=O)CSc2nnc3ccccn23)sc2c1CCC2	-2	-3%	-1%	1%	3%	4%
CCC1CCCN1Cn1cnc2c([nH]c3ccccc32)c1=O (stereo not given)	-3	25µM*	-7%	0%	0%	4%
COc1cc(OC)cc(C(=O)Nc2cc(-c3nc4ccccc4s3)ccc2OC)c1	·	-4%	·	·	·	-3%
SMILES	IL2 activator	ClpP mod	PKM2 activator	Integrin act MD	USP2a inh	Pin1 inhibitor
CC(C)CC(=O)Nc1nc(-c2ccc(S(=O)(=O)N3CCOCC3)cc2)cs1	-1	32µM*	-2%	0%	-2%	-4%
CC(C)c1nc2oc3c(NCc4cccnc4)ncnc3c2c2c1CCC2	0	14µM*	6%	4%	0%	-1%
COC(=O)c1[nH]c2ccc(C)cc2c1NC(=O)CN1CCN(C(=O)c2ccccc2)CC1	-1	14µM*	-3%	4%	1%	0%
CCN(C(=O)CCS(=O)(=O)c1cc2c(cc1C)NC(=O)CO2)c1cccc(C)c1	·	2%	·	·	·	1%
N#CC1=C(O)C(c2ccccc2)n2c1nc(=O)c1ccccc12 (stereo not given)	0	18µM*	-18%	5%	1%	17%
COc1ccc(-c2nc(CS(=O)CC(=O)NC3CCCc4ccccc43)c(C)o2)cc1OC (stereo not given)	-1	4%	6%	10%	3%	-13%
COc1ccc2ccccc2c1C1NC(=O)c2ccccc2N1 (stereo not given)	-5	14µM*	·	-13%	·	-8%
CCn1c2c(c(=O)n3ncc(C(=O)Nc4cc(Cl)ccc4OC)c13)CN(Cc1ccc(OC)cc1)CC2	·	32µM*	·	·	·	36%
NCCCNC(=O)c1cc2ccccc2[nH]1	0	25µM*	8%	-13%	2%	5%
Cc1ccccc1C(=O)Nc1nnc(SC(C)C)s1	0	-2%	0%	10µM*	9%	-9%
Cc1cccc(-n2c(N)c(C(=O)NCCN3CCOCC3)c3nc4ccccc4nc32)c1	0	?	8%	-6%	-1%	1%
CN(C)c1oc(-c2ccc(OCc3ccc(Cl)cc3)cc2)nc1C#N	0	16µM*	-2%	22%	6%	-1%
COc1ccc(-c2cc(C3C4C=CCC(C)C4C(=O)N3Cc3ccccc3)ccc2F)cc1OC (stereo not given)	·	·	·	·	·	8%
Cc1ccc2[nH]c(=O)c3cc(C(=O)N4CCN(C(=O)c5ccco5)CC4)sc3c2c1	-4	-17%	16µM*	0%	-5%	-6%
COCCNC(=O)c1cc2c(-c3ccccc3F)nn(C)c2s1	0	25µM*	-1%	-13%	1%	-1%
Oc1ccc(CNc2cccc(C(F)(F)F)c2)c2cccnc12	·	·	·	·	1%	·
CCC(C)NC(=O)c1ccc2nc(-c3cccs3)c(-c3cccs3)nc2c1 (stereo not given)	·	-28%	·	·	·	4%
COC(=O)C1=C(C)NC(C)=C(C(=O)OC)C1C(=O)OCC(=O)c1ccc(F)cc1	0	32µM*	4%	-38%	2%	-2%
COc1cccc(N2CCN(c3ncnc4c3c(-c3ccccc3)cn4-c3ccc(F)cc3)CC2)c1	·	-2%	·	·	·	0%
